The source of these data is paper PMC12136788.

To fix the notation:
B1: chrX:100667754:100667755:+_ENSG00000126945_ENST00000316594|hu_hu|FALSE|FALSE (ssRNA)
RNA: GGGAGUUCUACAGUCCGACGAUCUCCGUAUCUAUGAUCAGACAUUCCUGAAAAACAGUAAUUGAGGUCUCUUCCAAAUCUAUCAGACCCAAAGCCAUAUCCAUCAUUAUAGCCACCAUAGUCAUCAUAGCCUCCAUACCCUCCCAACAGAGGAUUGAGCAUCA
B2: 31508769_31511148_1743_CDS_ENSG00000113360_ENST00000513349|human|control|control (ssRNA)
RNA: GGGAGUUCUACAGUCCGACGAUCAGGGUGGGCCUUUUUGCGUUUGAUUUCUGCAAUAACGUCAAAAACUUCAGAGUCUGAGCUGCUAGAACAGGUGCUGUCCUCAUCAGACUCACACUCGGAUUCACUGGAACUCUCUAAAUCCAACAGAGGAUUGAGCAUCA
B3: chr3:127788656:127788657:+_ENSG00000058262_ENST00000243253|hu_mus|motif|central (ssRNA)
RNA: GGGAGUUCUACAGUCCGACGAUCAAUUCACUUCUACUGGUUUUUUGCCAAUGCCAGAAAAAGCAAAAUUUCAAAUUGGAAAUUUCCGGGCACUUUACACAGUGGAAUGAAAAGAUAUGAAAUUUUAAAAAAAAUUAAAAAAAACAACAGAGGAUUGAGCAUCA
B4: chr1:163112212:163112213:-_ENSG00000143248_ENST00000313961|hu_hu|hu_hu_hu_mus_False|48_48 (ssRNA)
RNA: GGGAGUUCUACAGUCCGACGAUCUUUUAUUAUCAGUAAGAGUGAGUUACAUACUAGGCAAAGUAUUGGAUACAAUAAUCAGGAAACAAACACAAUUGGUCCAGAAUUUAAAACUUUAUGAGCGAAGUGCUGGCACAGGACUUACAACAGAGGAUUGAGCAUCA
B5: 95941554_95941674_2216_3pUTR_ENSG00000164938_ENST00000448464|human|control|control (ssRNA)
RNA: GGGAGUUCUACAGUCCGACGAUCGCCAGAGUGGUUAAAGAUUUUGCCUGAAGUUAAAACAAAAAAUGAAAAGUCACUUGGACUGCAGGGAAGAAUACUUACAAUACAAGGCAAUUAAAAAAAAAAAAAGAAAAAAGUUGAGCCCAACAGAGGAUUGAGCAUCA
B6: chr16:94664382:94664383:+_ENSMUSG00000040785_ENSMUST00000117648|mus_hu|motif|central (ssRNA)
RNA: GGGAGUUCUACAGUCCGACGAUCAAAAGCUGGUGCUGAAGAUGAAUCUGACACUGGUUUAGACUUUACAUCUGGUUUAAAUUCCCGGGCAGCUGGAUUCAGUUGUAGUUUAACUCGUACAUACUCCCCUGCUUUUGAAAUUUCCAACAGAGGAUUGAGCAUCA
B7: chr3:127788656:127788657:+_ENSG00000058262_ENST00000243253|hu_hu|motif|central (ssRNA)
RNA: GGGAGUUCUACAGUCCGACGAUCCACUUUCACAGUUCUUUUUGCCAGUGCCAGGAUAAAAAGCAAAAUUUUAAAUUGGAAAAUGUCGGGCACUUUACACAGUGGAAUGAAAGAAUACGAAAUUCAAAAACAUUAUUAAAAGUCCAACAGAGGAUUGAGCAUCA
B8: chr3:154749246:154749247:-_ENSMUSG00000053870_ENSMUST00000066568|mus_hu|FALSE|FALSE (ssRNA)
RNA: GGGAGUUCUACAGUCCGACGAUCGCCAUUUUUAUUAUUAAAAAUAGAAUUACAGUUGAGGAGAGAAGUGCCAGUGAAUACUUAGAACUUCACUGGACCAAAAGCCUCAAAAAAGAUGGAAAAAUUCCAAAGGUAUGCUUAGAACAACAGAGGAUUGAGCAUCA
B9: chr17:65740002:65740003:+_ENSG00000130935_ENST00000581375|hu_hu|hu_hu_hu_mus_False|48_58 (ssRNA)
RNA: GGGAGUUCUACAGUCCGACGAUCAACAAAUCUUUCUUCCCUGGACGAACAGGAAGAUUCAUAUUAAAAAAAAUAUAUGUCUAUGAAGGAGAAUUGAGUGGCCACACCUUUACUCCCAGCACUUUGGGAGGUGGAUCUCUGAGUCAACAGAGGAUUGAGCAUCA

Over roughly 24,000 sequences, “enrichment r” has its median near 0.99; the highest 2% begin near 3.7. This is one part of a sample in which the highest values are shown more often than they occur.

In the assay the target is T1, UNK ZnF1-3 (human, UniProt Q9C0B0 31-174).
T1 sequence: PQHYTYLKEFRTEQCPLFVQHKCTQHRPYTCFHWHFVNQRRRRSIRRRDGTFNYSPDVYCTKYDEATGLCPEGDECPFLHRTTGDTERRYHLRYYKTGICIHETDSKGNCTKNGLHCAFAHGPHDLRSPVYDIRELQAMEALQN
Kind of assay: nsRBNS (natural sequence RNA bind-n-seq); RBNS binding buffer (assumed for nsRBNS): 25 mM Tris pH 7.5, 150 mM KCl, 3 mM MgCl2, 0.01% Triton X-100, 500 ug/ml BSA, 20 U/ml SUPERase-In, 4 C; UNK is unkempt and MSI1 is Musashi-1; names of the RNAs are library labels; protein concentration not given here; high values mean tight binding.
B1 returned a binding signal of 1.11 enrichment R.
Regarding B2, the binding signal was determined as 0.49 enrichment R.
Molecule B3 yielded a binding signal of 6.28 enrichment R.
As for B4, the binding signal turned out to be 1.39 enrichment R.
The result for B5 reads 12.6 enrichment R; that for B6, 1.16 enrichment R; that for B7, 4.09 enrichment R.
As for B8, the binding signal is 2.22 enrichment R.
The result for B9 reads 1.64 enrichment R.
